# Active and inactive are the calls of the source. How the calls were made is not given here.
# Experiment: inhibition of 3D7 malaria parasite growth – strain 3D7 (AID 2306);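 further: 0% = DMSO wells and 100% = chloroquine plus artemisinin control wells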
# Conditions: P. falciparum 3D7 erythrocytic growth, LDH absorbance, 72 h; at 2 µM; active compounds read high
row,Compound,growth inhibition
1,CCCCC(NCC)c1ccc(OCCOc2ccc(C(CCCC)NCC)cc2)cc1 (stereo not given),101% (active)
2,CC(C)(C)c1ccc(CN2CCCCC(NC(=O)c3cc(-c4ccccc4Cl)cs3)C2)cc1 (stereo not given),101% (active)
3,CN(C)Cc1cccc(-c2ccc(NC(=O)c3ccc4c(=O)n(CC5CCCO5)cnc4c3)cc2)c1 (stereo not given),97% (active)
4,CC1CCN(CC[C@H]2CCCN2S(=O)(=O)c2cccc(NC(=O)c3ccc(-c4ccc(Cl)cc4)o3)c2)CC1,101% (active)
5,CCOC(=O)C1=C(C)NC2=C(C(=O)CC(C)(C)C2)C1c1ccc(Cl)cc1 (stereo not given),96% (active)
6,CCn1cnc2c(N3CCCS3(=O)=O)cc(C(=O)N[C@@H](Cc3ccccc3)[C@H](O)CNC(C)(C)c3cccc(C(F)(F)F)c3)cc21,99% (active)
7,Cc1ccc2[nH]c(C3CCCNC3)c(-c3ccncc3)c2c1 (stereo not given),101% (active)
8,COC(=O)[C@@H](NC(=O)[C@H](CC(C)C)Nc1ccc(C#N)c2ccccc12)c1ccc(O)cc1,98% (active)
9,CCC(C)Oc1ccc(CCCON2C(N)=NC(N)=NC2(C)C)cc1 (stereo not given),92% (active)
10,C[C@H]1CN(Cc2cccc(-c3cc(CNC(=O)c4cccc(CN5CCN(CCOc6ccccc6)CC5)c4)ccc3F)c2)CCN1,91% (active)
11,O=C1CCCN1CCCNCc1cccc(-c2ccc(-c3nc4ccccc4[nH]3)s2)c1,97% (active)
12,CC(=O)N[C@H](C(=O)Nc1cccc(-c2ccc(-c3nc4c(C)cccc4[nH]3)s2)c1)C(C)C,93% (active)
13,O=C(Cc1cccc(Cl)c1)Nc1cccc(-c2c[nH]c3nc(Nc4cccc(O)c4)ncc23)c1,100% (active)
14,CC(C)CNC(=O)c1cncc(-c2ccc(CN3CCC(N4CCCC4)CC3)cc2)c1,100% (active)
15,O=C(Nc1ccccc1Cc1ccccc1)c1ccccc1C(F)(F)F,99% (active)
16,CC(C)CCN1CCC(Oc2ccc(NC(=O)c3cccs3)cc2Cl)CC1,97% (active)
17,CNC(=O)c1cnc(Nc2ccc(N3CCN(C)CC3)c(C)c2)nc1NC,97% (active)
18,O=C(Nc1ccc(N2CCNCC2)nc1)c1oc(-c2ccccc2)nc1C(F)(F)F,100% (active)
19,Cc1ccc2nc(C)cc(NN=Cc3ccc([N+](=O)[O-])cc3)c2c1,102% (active)
20,CN1CCN(CCCN(Cc2csc(-c3ccc(CNCc4ccccc4)cc3)n2)C(=O)Nc2ccc3ccccc3c2)CC1,94% (active)

row,Compound,growth inhibition
1,CCOc1ccccc1N1CCN(CCCNC(=O)/C(=C/C=C/c2cc3cc(Cl)c(Cl)cc3[nH]2)OC)CC1,98% (active)
2,CC(O)C1CCCCN1C(=O)c1cccc(-c2cccc(-c3nc4ccc(F)cc4[nH]3)c2)c1 (stereo not given),101% (active)
3,COc1cc(CN2CCC(NC(=O)[C@H](Cc3ccccc3)NC(=O)Nc3ccc(Oc4ccccc4)cc3)C2)ccc1O (stereo not given in full),92% (active)
4,COc1ccc(CNC2CCCC2)cc1-c1ccc(S(=O)(=O)NCCN2CCCC2)s1,96% (active)
5,CS(=O)(=O)CCOCc1ccc(-c2ccc3ncnc(Nc4ccc(OCc5cccc(F)c5)c(Cl)c4)c3c2)o1,96% (active)
6,Oc1ccc(Nc2ccnc3cc(Cl)ccc23)cc1,100% (active)
7,CC[C@H]1CN(Cc2cccc(O)c2)CC[C@H]1CCCc1ccnc2ccc(O)cc12,103% (active)
8,COc1ccc(Nc2nc(NC3CCCC3)cc(-c3ccc(OC)cc3)n2)cc1,86% (active)
9,Cc1cc(N2CCCC2=O)ccc1-c1ccc(C(=O)N2CCC(Oc3cccc(Cl)c3)CC2)cc1,99% (active)
10,Cc1[nH]c2ccc(NS(C)(=O)=O)cc2c1C1CCN(CCC2CCN(C(=O)/C=C/c3ccc(Cl)c(Cl)c3)CC2)CC1,100% (active)
11,O=[N+]([O-])c1ccc(Nc2nc(NN=Cc3ccc(-c4ccc([N+](=O)[O-])cc4)o3)nc(Nc3ccccc3)n2)cc1,101% (active)
12,COc1cccc(Nc2nc(C)cc(NCc3ccc(-c4c(C)noc4C)cc3)n2)c1,98% (active)
13,CC(C)CCNC(=O)[C@@H]1[C@H]2C(=O)N(C3CCCCC3)C(=O)[C@H]2[C@H]2C=C[C@@H]3C(c4ccc(C(C)(C)C)cc4)=NO[C@@H]3N21,96% (active)
14,COc1ccc(-c2cccc(NC(=O)c3cccc(C#N)c3)c2)cc1CN1CCN(C)CC1,91% (active)
15,COc1ccc2nccc(N3CCC(SCCNS(=O)(=O)c4ccc5c(c4)NC(=O)CS5)C3)c2n1 (stereo not given),99% (active)
16,CC[C@H](C)CNC(=O)c1cncc(-c2cccc(CNCCCc3ccccc3)c2)c1,95% (active)
17,Cn1c(NC2=NC3(c4ccccn4)N=C(Nc4nc5ccccc5n4C)NC3(c3ccccn3)N2)nc2ccccc21 (stereo not given),99% (active)
18,Cc1cccc2[nH]c(-c3ccc(-c4cccc(CNCCN(C)C)c4)cc3)nc12,102% (active)
19,CCn1nc(C(=O)NC2CCOc3ccccc32)c2ccccc2c1=O (stereo not given),86% (active)
20,CC(Nc1ccnc2cc(Cl)ccc12)c1ccc(S(N)(=O)=O)cc1 (stereo not given),96% (active)
